Data as given in the supplement of paper PMC10849652.
About 7,900 targets were measured; listed, in parts, are those with a hit and a random draw of the rest. About 0.6% of all pairs of compound and target were hits. Unmarked numbers belong to inactive results.

Key:
Test in all cases: log2 fold change, soluble protein after heating vs DMSO (PISA); higher = thermal stabilisation; K562 cells, 10 uM, 30 min; active = over 0.2 and 3.5 SD of the protein, either way, in both replicates (recomputed)
[1] = compound: C1=CC=C(C=C1)[C@H](COC2=CC3=C(C=C2)NC(=O)N3)NC(=O)C4=CC=CN(C4=O)CC5=CC(=C(C=C5)F)F
In short: (§1)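 Quantification of soluble protein used TMTpro 16plex LC-MS/MS, with channel sums equalised. Samples were the supernatant after 21,000xg for 90 min of pooled aliquots from K562 cells (2×10^6 cells/mL) treated with 10 μM compound for 30 min, heated for 3 min over 48°C-58°C, and extracted in PBS with 0.5% NP-40 at 4°C. Values, from duplicates, describe thermal stability against control samples on a log2 fold-change scale.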

[2] = compound: CC1=C(SC2=C1C(=N[C@H](C3=NN=C(N32)C)CC(=O)N)C4=CC=C(C=C4)Cl)C
In short: as §1

[3] = compound: CC1=C2C(=CC=C1)N=C(N(C2=O)C3=CC=CC=C3C)CN4C=NC5=C(N=CN=C54)N
In short: as §1

[4] = compound: Cc1sc2c(c1C)C(c1ccc(Cl)cc1)=N[C@@H](CC(=O)OC(C)(C)C)c1nnc(C)n1-2
In short: as §1

[5] = compound: c1ccc([C@@H]2C[C@H]2NC2CCNCC2)cc1
In short: as §1

## HMGB3 (UniProt O15347)
[1]
  log2 fold change: -0.005
[2]
  log2 fold change: 0.022
[3]
  log2 fold change: -0.03
[4]
  log2 fold change: -0.055
[5]
  log2 fold change: -0.033

## HNRNPUL2 (UniProt Q1KMD3)
[1]
  log2 fold change: 0.054
[2]
  log2 fold change: -0.05
[3]
  log2 fold change: -0.041
[4]
  log2 fold change: 0.105
[5]
  log2 fold change: 0.04

## IFT80 isoform 3 (UniProt Q9P2H3)
[1]
  log2 fold change: -0.011
[2]
  log2 fold change: 0.052
[3]
  log2 fold change: 0.083
[4]
  log2 fold change: -0.036
[5]
  log2 fold change: -0.027

## HADHA (UniProt P40939)
[1]
  log2 fold change: -0.218
[2]
  log2 fold change: 0.254
[3]
  log2 fold change: 0.214
[4]
  log2 fold change: 0.256
[5]
  log2 fold change: -0.051

## GPKOW (UniProt Q92917)
[1]
  log2 fold change: -0.133
[2]
  log2 fold change: 0.078
[3]
  log2 fold change: 0.076
[4]
  log2 fold change: 0
[5]
  log2 fold change: -0.015

## HDDC2 (UniProt Q7Z4H3)
Sequence of UniProt Q7Z4H3 (Q7Z4H3 whole entry, looked up): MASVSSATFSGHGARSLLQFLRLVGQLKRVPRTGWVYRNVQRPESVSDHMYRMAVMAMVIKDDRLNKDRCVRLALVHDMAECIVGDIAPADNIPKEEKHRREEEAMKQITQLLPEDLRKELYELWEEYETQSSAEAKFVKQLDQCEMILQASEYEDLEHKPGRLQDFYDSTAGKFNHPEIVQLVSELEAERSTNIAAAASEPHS
[1]
  log2 fold change: 0.009
[2]
  log2 fold change: 0.057
[3]
  log2 fold change: -0.012
[4]
  log2 fold change: -0.071
[5]
  log2 fold change: -0.038

## HSD17B12 (UniProt Q53GQ0)
[1]
  log2 fold change: 0.013
[2]
  log2 fold change: 0.061
[3]
  log2 fold change: 0.066
[4]
  log2 fold change: 0.042
[5]
  log2 fold change: -0.008

## HDAC7 isoform 5 (UniProt Q8WUI4)
Sequence of UniProt Q8WUI4 (Q8WUI4 whole entry, looked up): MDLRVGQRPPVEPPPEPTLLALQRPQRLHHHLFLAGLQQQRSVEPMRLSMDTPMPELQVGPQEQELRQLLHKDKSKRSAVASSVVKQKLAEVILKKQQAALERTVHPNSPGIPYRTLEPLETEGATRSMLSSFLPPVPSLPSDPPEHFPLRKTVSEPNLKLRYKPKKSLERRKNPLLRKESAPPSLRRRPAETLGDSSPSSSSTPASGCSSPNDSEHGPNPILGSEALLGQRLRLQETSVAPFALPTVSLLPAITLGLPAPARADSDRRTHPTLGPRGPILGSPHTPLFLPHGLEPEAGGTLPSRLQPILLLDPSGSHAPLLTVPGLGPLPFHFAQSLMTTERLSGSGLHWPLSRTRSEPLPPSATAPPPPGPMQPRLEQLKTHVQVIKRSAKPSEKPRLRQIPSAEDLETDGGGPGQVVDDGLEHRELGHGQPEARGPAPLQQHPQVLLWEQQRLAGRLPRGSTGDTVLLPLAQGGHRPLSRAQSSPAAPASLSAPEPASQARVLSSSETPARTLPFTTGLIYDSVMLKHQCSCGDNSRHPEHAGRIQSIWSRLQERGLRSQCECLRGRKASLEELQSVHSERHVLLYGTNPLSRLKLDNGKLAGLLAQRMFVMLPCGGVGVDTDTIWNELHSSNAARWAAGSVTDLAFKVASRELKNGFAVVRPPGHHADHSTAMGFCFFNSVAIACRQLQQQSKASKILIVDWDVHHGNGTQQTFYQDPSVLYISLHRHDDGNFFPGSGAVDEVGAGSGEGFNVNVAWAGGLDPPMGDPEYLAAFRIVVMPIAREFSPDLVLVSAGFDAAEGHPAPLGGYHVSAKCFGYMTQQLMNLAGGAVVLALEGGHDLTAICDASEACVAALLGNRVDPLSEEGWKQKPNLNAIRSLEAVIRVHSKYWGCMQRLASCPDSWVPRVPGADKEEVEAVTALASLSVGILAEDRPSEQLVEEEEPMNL
[1]
  log2 fold change: -0.008
[2]
  log2 fold change: 0.039
[3]
  log2 fold change: -0.004
[4]
  log2 fold change: -0.026
[5]
  log2 fold change: -0.003

## GPX4 (UniProt P36969)
[1]
  log2 fold change: 0.029
[2]
  log2 fold change: 0.001
[3]
  log2 fold change: 0.017
[4]
  log2 fold change: -0.064
[5]
  log2 fold change: 0.028

## GCSH (UniProt P23434)
[1]
  log2 fold change: 0.029
[2]
  log2 fold change: -0.004
[3]
  log2 fold change: -0.043
[4]
  log2 fold change: 0
[5]
  log2 fold change: 0.043

## HMG20A (UniProt Q9NP66)
[1]
  log2 fold change: 0.07
[2]
  log2 fold change: -0.085
[3]
  log2 fold change: 0.048
[4]
  log2 fold change: 0.048
[5]
  log2 fold change: 0.536 (active)

## HEXB (UniProt P07686)
[1]
  log2 fold change: 0.028
[2]
  log2 fold change: 0.005
[3]
  log2 fold change: 0.064
[4]
  log2 fold change: -0.008
[5]
  log2 fold change: 0.016

## FRA10AC1 isoform 3 (UniProt Q70Z53)
[1]
  log2 fold change: -0.03
[2]
  log2 fold change: 0.005
[3]
  log2 fold change: 0.055
[4]
  log2 fold change: 0.069
[5]
  log2 fold change: 0.073

## GHDC (UniProt Q8N2G8)
[1]
  log2 fold change: 0.061
[2]
  log2 fold change: 0.016
[3]
  log2 fold change: 0.022
[4]
  log2 fold change: 0.031
[5]
  log2 fold change: -0.019

## GPD1 (UniProt P21695)
[1]
  log2 fold change: 0.095
[2]
  log2 fold change: 0.028
[3]
  log2 fold change: 0.123
[4]
  log2 fold change: -0.019
[5]
  log2 fold change: -0.238

## GOLGB1 isoform 2 (UniProt Q14789)
[1]
  log2 fold change: 0.045
[2]
  log2 fold change: -0.024
[3]
  log2 fold change: 0.018
[4]
  log2 fold change: 0.013
[5]
  log2 fold change: 0.045

## GABPA (UniProt Q06546)
[1]
  log2 fold change: -0.001
[2]
  log2 fold change: 0.005
[3]
  log2 fold change: 0.149
[4]
  log2 fold change: -0.01
[5]
  log2 fold change: -0.041

## GAK (UniProt O14976)
[2]
  log2 fold change: 0.095
[3]
  log2 fold change: -0.032
[4]
  log2 fold change: 0.078
[5]
  log2 fold change: -0.209

## GTPBP6 (UniProt O43824)
[1]
  log2 fold change: 0.038
[2]
  log2 fold change: 0.007
[3]
  log2 fold change: 0.012
[4]
  log2 fold change: -0.062
[5]
  log2 fold change: -0.034

## GOLGA6B (UniProt A6NDN3)
[1]
  log2 fold change: 0.043
[3]
  log2 fold change: 0.19

## GTF3A (UniProt Q92664)
[1]
  log2 fold change: 0.002
[2]
  log2 fold change: -0.001
[3]
  log2 fold change: 0.08
[4]
  log2 fold change: -0.072
[5]
  log2 fold change: -0.071

## HBQ1 (UniProt P09105)
[1]
  log2 fold change: 0.023
[2]
  log2 fold change: 0.135
[3]
  log2 fold change: 0.092
[4]
  log2 fold change: -0.147
[5]
  log2 fold change: -0.037

## HSPA8 (UniProt E9PN89)
[1]
  log2 fold change: 0
[2]
  log2 fold change: 0.094
[3]
  log2 fold change: 0.123
[4]
  log2 fold change: 0.133
[5]
  log2 fold change: 0.104

## HP1BP3 (UniProt Q5SSJ5)
[1]
  log2 fold change: 0.015
[2]
  log2 fold change: -0.04
[3]
  log2 fold change: 0.087
[4]
  log2 fold change: 0.142
[5]
  log2 fold change: 0.011

## GLB1 (UniProt P16278)
Sequence of UniProt P16278 (P16278 whole entry, looked up): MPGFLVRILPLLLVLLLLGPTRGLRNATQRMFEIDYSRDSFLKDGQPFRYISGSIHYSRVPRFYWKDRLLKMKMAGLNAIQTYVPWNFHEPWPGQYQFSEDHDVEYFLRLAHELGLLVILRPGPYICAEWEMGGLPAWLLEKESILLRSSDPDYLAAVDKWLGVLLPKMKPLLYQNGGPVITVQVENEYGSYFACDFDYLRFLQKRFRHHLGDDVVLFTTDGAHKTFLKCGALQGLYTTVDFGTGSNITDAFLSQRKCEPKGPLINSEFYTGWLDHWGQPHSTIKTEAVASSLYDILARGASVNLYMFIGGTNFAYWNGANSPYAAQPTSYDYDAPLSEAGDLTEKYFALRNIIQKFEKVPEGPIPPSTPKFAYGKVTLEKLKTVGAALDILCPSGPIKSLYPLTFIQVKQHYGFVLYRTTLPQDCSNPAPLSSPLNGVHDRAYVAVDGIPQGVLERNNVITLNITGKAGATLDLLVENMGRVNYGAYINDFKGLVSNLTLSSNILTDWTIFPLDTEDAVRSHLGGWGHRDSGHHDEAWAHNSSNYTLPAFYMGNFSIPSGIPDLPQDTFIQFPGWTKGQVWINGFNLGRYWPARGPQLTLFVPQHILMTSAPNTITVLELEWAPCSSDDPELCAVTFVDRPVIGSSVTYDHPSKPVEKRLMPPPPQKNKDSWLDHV
[1]
  log2 fold change: 0.042
[2]
  log2 fold change: -0.065
[3]
  log2 fold change: 0.011
[4]
  log2 fold change: -0.043
[5]
  log2 fold change: 0.026

## GGA2 (UniProt Q9UJY4)
[1]
  log2 fold change: -0.023
[2]
  log2 fold change: 0.014
[3]
  log2 fold change: -0.035
[4]
  log2 fold change: 0.041
[5]
  log2 fold change: -0.047

## GEMIN2 (UniProt O14893)
[1]
  log2 fold change: 0.044
[2]
  log2 fold change: 0.013
[3]
  log2 fold change: -0.049
[5]
  log2 fold change: 0.025

## HNRNPK isoform 3 (UniProt P61978)
[1]
  log2 fold change: 0.014
[3]
  log2 fold change: 0.074
[4]
  log2 fold change: 0.061

## GBF1 (UniProt Q92538)
[1]
  log2 fold change: -0.078
[2]
  log2 fold change: 0.036
[3]
  log2 fold change: 0.072
[4]
  log2 fold change: -0.005
[5]
  log2 fold change: 0.003

## GSE1 (UniProt Q14687)
Sequence of UniProt Q14687 (Q14687 whole entry, looked up): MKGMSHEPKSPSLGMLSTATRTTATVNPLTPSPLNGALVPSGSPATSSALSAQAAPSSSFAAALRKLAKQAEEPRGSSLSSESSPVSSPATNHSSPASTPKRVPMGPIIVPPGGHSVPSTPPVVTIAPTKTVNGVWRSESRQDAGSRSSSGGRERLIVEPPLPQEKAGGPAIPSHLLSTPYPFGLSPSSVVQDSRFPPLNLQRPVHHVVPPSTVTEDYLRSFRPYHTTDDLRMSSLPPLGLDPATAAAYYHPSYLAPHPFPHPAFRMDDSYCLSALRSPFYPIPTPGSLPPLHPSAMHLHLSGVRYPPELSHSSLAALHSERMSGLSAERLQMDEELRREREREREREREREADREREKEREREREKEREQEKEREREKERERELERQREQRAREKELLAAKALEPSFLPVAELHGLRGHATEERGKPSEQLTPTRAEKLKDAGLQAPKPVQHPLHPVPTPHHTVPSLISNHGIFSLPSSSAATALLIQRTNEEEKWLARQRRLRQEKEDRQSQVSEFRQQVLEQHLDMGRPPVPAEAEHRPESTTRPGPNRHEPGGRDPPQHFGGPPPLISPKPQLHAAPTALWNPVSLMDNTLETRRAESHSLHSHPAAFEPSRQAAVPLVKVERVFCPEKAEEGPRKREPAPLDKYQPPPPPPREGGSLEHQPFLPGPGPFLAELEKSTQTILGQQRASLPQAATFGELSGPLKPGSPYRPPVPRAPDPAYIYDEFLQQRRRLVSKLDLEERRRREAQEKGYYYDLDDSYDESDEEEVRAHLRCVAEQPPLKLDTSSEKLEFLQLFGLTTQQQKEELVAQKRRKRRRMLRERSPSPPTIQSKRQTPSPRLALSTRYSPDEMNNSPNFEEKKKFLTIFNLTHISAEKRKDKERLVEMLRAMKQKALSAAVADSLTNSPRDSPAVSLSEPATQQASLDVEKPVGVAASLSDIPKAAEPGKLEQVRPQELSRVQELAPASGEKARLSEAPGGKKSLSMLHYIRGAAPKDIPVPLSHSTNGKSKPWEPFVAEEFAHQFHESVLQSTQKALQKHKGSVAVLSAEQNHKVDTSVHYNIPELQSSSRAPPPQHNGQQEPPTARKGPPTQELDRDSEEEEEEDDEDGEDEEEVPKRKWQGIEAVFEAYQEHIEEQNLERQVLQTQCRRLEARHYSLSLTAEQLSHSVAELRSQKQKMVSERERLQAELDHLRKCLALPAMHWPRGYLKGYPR
[1]
  log2 fold change: -0.151
[2]
  log2 fold change: 0.029
[3]
  log2 fold change: 0.008
[5]
  log2 fold change: 1.45 (active)

## HS1BP3 (UniProt Q53T59)
[1]
  log2 fold change: -0.046
[2]
  log2 fold change: 0.087
[3]
  log2 fold change: -0.001
[5]
  log2 fold change: -0.203

## IGF2 isoform 3 (UniProt P01344)
[3]
  log2 fold change: 0.077

## FKBP4 (UniProt Q02790)
[1]
  log2 fold change: -0.032
[2]
  log2 fold change: 0.042
[3]
  log2 fold change: 0.037
[4]
  log2 fold change: 0.004
[5]
  log2 fold change: -0.029

## GLUD1 (UniProt P00367)
[1]
  log2 fold change: 0.046
[2]
  log2 fold change: 0.065
[3]
  log2 fold change: -0.004
[4]
  log2 fold change: 0.071
[5]
  log2 fold change: -0.03

## GPS2 (UniProt Q13227)
[1]
  log2 fold change: 0.015
[3]
  log2 fold change: 0
[4]
  log2 fold change: 0.039

## GAB2 (UniProt Q9UQC2)
[2]
  log2 fold change: 0.153
[3]
  log2 fold change: -0.059
[4]
  log2 fold change: 0.396
[5]
  log2 fold change: -0.034

## GTF2A2 (UniProt P52657)
Sequence of UniProt P52657 (P52657 whole entry, looked up): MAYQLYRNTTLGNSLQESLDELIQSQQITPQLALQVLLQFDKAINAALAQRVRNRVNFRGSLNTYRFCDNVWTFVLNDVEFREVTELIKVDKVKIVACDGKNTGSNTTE
[1]
  log2 fold change: 0.003
[2]
  log2 fold change: 0.057
[3]
  log2 fold change: 0.092
[4]
  log2 fold change: -0.064
[5]
  log2 fold change: -0.017

## HIC2 (UniProt Q96JB3)
Sequence of UniProt Q96JB3 (Q96JB3 whole entry, looked up): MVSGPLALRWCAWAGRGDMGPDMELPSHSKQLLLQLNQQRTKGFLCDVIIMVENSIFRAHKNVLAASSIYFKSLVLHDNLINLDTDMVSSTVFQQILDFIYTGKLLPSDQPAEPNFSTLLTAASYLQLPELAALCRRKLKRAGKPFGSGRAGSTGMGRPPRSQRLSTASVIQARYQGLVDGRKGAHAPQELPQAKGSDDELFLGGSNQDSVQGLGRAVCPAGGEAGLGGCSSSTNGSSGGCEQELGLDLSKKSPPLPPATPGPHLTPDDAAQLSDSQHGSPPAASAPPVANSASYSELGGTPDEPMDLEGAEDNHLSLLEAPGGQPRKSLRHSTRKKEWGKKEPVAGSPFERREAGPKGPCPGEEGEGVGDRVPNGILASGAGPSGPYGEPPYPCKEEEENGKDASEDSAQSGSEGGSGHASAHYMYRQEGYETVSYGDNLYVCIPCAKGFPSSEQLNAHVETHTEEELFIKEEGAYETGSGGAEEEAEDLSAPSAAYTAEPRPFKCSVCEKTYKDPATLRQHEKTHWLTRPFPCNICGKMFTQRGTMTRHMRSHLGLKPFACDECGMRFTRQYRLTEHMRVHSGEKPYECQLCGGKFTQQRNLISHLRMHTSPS
[1]
  log2 fold change: 0.163
[2]
  log2 fold change: -0.053
[3]
  log2 fold change: -0.048
[4]
  log2 fold change: 0.205
[5]
  log2 fold change: 0.078

## FOXO3 (UniProt O43524)
[2]
  log2 fold change: 0.065
[3]
  log2 fold change: 0.012
[4]
  log2 fold change: 0.125
[5]
  log2 fold change: -0.039

## FCHO1 (UniProt O14526)
[2]
  log2 fold change: 0.013
[3]
  log2 fold change: 0.125
[4]
  log2 fold change: 0.022
[5]
  log2 fold change: -0.065

## HRC (UniProt P23327)
[1]
  log2 fold change: 0.026
[2]
  log2 fold change: -0.042
[3]
  log2 fold change: 0.055
[4]
  log2 fold change: 0.014
[5]
  log2 fold change: 0.033

## GREB1 (UniProt Q4ZG55)
[2]
  log2 fold change: 0.095
[3]
  log2 fold change: 0.175
[4]
  log2 fold change: 0.037
[5]
  log2 fold change: -0.1

## FMR1 (UniProt Q06787)
[2]
  log2 fold change: -0.237
[5]
  log2 fold change: -0.038

## FHOD1 (UniProt Q9Y613)
[1]
  log2 fold change: -0.033
[2]
  log2 fold change: -0.065
[3]
  log2 fold change: 0.086
[5]
  log2 fold change: -0.034

## HNRNPUL1 (UniProt M0R247)
[2]
  log2 fold change: 0.079
[4]
  log2 fold change: 0.204
[5]
  log2 fold change: 0.122

## IDH3A isoform 2 (UniProt P50213)
Sequence of UniProt P50213 (P50213 whole entry, looked up): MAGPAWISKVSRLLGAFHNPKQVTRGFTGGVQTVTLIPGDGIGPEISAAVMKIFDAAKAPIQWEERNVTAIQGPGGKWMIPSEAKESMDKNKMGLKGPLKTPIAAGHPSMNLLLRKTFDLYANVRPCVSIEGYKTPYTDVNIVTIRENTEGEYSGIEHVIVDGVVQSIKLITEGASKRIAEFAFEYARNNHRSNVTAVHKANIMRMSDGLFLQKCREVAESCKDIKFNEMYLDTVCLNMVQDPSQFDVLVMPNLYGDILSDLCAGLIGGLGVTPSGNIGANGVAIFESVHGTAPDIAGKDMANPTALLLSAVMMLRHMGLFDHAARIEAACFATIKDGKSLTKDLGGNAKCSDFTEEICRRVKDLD
[1]
  log2 fold change: 0.118
[2]
  log2 fold change: 0.251
[4]
  log2 fold change: -0.069
[5]
  log2 fold change: -0.059

## FBXO9 (UniProt Q9UK97)
[1]
  log2 fold change: -0.011
[2]
  log2 fold change: 0.23
[3]
  log2 fold change: 0.016
[4]
  log2 fold change: 0.161
[5]
  log2 fold change: 0.07

## GTF3C5 isoform 3 (UniProt Q9Y5Q8)
[1]
  log2 fold change: -0.097
[2]
  log2 fold change: -0.082
[3]
  log2 fold change: 0.103
[4]
  log2 fold change: 0.049
[5]
  log2 fold change: -0.159

## ICMT (UniProt O60725)
[1]
  log2 fold change: 0.047
[3]
  log2 fold change: 0.115
[4]
  log2 fold change: 0.07

## FIZ1 (UniProt Q96SL8)
[2]
  log2 fold change: -0.297
[3]
  log2 fold change: -0.097
[5]
  log2 fold change: 0.044

## FCF1 (UniProt Q9Y324)
[3]
  log2 fold change: -0.362
[4]
  log2 fold change: 0.248

## FYB1 isoform 3 (UniProt O15117)
Sequence of UniProt O15117 (O15117 whole entry, looked up): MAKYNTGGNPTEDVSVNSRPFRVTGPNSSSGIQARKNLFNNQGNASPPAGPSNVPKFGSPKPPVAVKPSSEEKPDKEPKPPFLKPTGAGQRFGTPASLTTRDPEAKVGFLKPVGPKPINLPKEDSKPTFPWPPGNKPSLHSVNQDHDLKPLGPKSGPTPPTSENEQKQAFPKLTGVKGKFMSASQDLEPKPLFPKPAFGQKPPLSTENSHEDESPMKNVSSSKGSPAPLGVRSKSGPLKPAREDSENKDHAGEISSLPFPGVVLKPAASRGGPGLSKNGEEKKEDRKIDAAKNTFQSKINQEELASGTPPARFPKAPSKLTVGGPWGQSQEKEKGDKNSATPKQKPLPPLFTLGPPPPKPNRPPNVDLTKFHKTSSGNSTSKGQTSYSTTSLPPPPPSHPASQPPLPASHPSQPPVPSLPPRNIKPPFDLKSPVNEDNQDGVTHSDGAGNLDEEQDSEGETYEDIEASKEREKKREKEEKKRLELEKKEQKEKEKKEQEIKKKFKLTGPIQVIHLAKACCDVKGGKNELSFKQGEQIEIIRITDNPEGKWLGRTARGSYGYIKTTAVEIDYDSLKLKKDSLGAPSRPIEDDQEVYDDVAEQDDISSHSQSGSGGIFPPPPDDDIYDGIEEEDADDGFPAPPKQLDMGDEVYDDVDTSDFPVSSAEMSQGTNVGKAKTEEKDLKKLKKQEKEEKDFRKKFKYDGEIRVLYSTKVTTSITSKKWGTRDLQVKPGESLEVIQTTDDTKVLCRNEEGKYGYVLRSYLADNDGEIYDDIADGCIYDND
[1]
  log2 fold change: -0.09
[3]
  log2 fold change: 0.005
[4]
  log2 fold change: -0.017
